Among the data in PubChem BioAssay (NCI) are growth inhibition values, retold here.

Compounds without any hit were thinned out: in the full panel of roughly 79,000, 15% have a hit. Values without a mark were called inactive. Calls of active or inactive are those of the source. Cut-off read from the data, not from the text of the source: active = growth inhibition above about 70%; inactive = the rest.

A short description of this experiment: NCI Yeast Anticancer Drug Screen. Data for the sgs1 mgt1 strain (AID 161).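 Note: 0% = growth of cultures given vehicle only.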 The note with it: S. cerevisiae sgs1 mgt1 strain, stronger effect = higher value. The method, then:
Growth inhibition of yeast strains with defined genetic alterations is measured as a screen for potential anti-cancer activity. Selected strains with alterations in DNA damage repair or cell cycle control were exposed to compounds and growth inhibition was measured relative to vehicle treated controls. The strain used in this assay is sgs1 mgt1

The mark [1] stands for this setting: at 5.0 µM (retest, dose inferred, filed as 0.5).
Setting [2] is: at 50.0 µM (retest, dose inferred, filed as 5.0).

As for `CC[n+]1cnc(N)c2c(-c3ccc(Cl)cc3)cn(-c3ccc(C)cc3)c21`, the growth inhibition by setting is: under setting [1], -6%; under setting [2], 99% (active); (at 50.0 µM) 97.9% (active).

For the compound `O=C1/C(=C/c2ccc3c(c2)OCO3)Sc2scc(-c3ccc(O)c(O)c3)[n+]21`, the growth inhibition under setting [1] was 67%, the growth inhibition under setting [2] was 98% (active) and the growth inhibition (at 50.0 µM) is 91% (active).

Consider `COc1ccc(OP2(Oc3ccc(OC)cc3)=NP(Oc3ccc(OC)cc3)(Oc3ccc(OC)cc3)=NP(Oc3ccc(OC)cc3)(Oc3ccc(OC)cc3)=NP(Oc3ccc(OC)cc3)(Oc3ccc(OC)cc3)=N2)cc1`, for which the growth inhibition was 71% (active) under setting [1], 28% under setting [2] and 67.3% (at 50.0 µM).

As to `OCC(O)C(O)C(O)/C=N\Nc1ccccc1` (configuration not stated), the growth inhibition is -5% under setting [1], 15% under setting [2] and 39.5% (at 50.0 µM).

Turning to `C/C(=N/NC(=S)NCc1ccccc1)c1ncccn1`, the growth inhibition was 2% under setting [1], 98% (active) under setting [2] and 99% (active) (at 50.0 µM).

Regarding `CC1C(O)Oc2cc3c(cc2C1c1ccccc1O)OCO3` (configuration not stated), the growth inhibition is -33% under setting [1], 40% under setting [2] and 56.5% (at 50.0 µM).

As to `CCC(c1ccc(O)cc1)C(O)(CC)c1ccc(O)cc1` (configuration not stated), the growth inhibition under setting [1] is -3%, the growth inhibition under setting [2] was 35% and the growth inhibition (at 50.0 µM) was 65.1%.

Consider `CCCCCCCCCCN`, for which the growth inhibition reads like this: under setting [1], 7%; under setting [2], 36%; (at 50.0 µM) 71% (active).

In the case of `ON(Cc1ccccc1)C(=S)c1ccccc1`, the growth inhibition by setting is: under setting [1], 24%; under setting [2], 98% (active); (at 50.0 µM) 91.5% (active).

Turning to `COc1ccc(N=NN(C)C)cc1`, the growth inhibition under setting [1] is -7%, the growth inhibition under setting [2] is 35% and the growth inhibition (at 50.0 µM) is 83.7% (active).

Consider `COc1ccc2c(c1OC)OCC2C` (configuration not stated), for which the growth inhibition is 1% under setting [1], 56% under setting [2] and 37.6% (at 50.0 µM).

With `CC(=O)Nc1ccc2c(c1)C(S)c1ccccc1-2` (configuration not stated), the growth inhibition under setting [1] is 2%, the growth inhibition under setting [2] is 53% and the growth inhibition (at 50.0 µM) was 46.6%.

Turning to `COC(=O)c1ccccc1C=C(c1ccc([N+](=O)[O-])cc1)c1ccc([N+](=O)[O-])cc1`, the growth inhibition was 4% under setting [1], 98% (active) under setting [2] and 96.5% (active) (at 50.0 µM).

For the compound `COc1cc(NCCCCCNC(C)C)c2ncc(C)c(C)c2c1`, the growth inhibition under setting [1] is 3%, the growth inhibition under setting [2] is 23% and the growth inhibition (at 50.0 µM) is 61.4%.
